Bioassay records as filed in PubChem BioAssay.
Compounds with a hit are over-represented: about 12% of the library has one in this group of screens.
HP1b chromo inh: HTS for Inhibitors of HP1-beta Chromodomain Interactions with Methylated Histone Tails. Potency, µM (series often up to 114 µM), inactives show at the highest dose activity change, negative = inhibition, actives largely listed as inhibitors. AlphaScreen HP1-beta / biotin-H3K9me3 peptide binding. hit rate 0.56% among 390,000. Chromobox protein homolog 1 (Homo sapiens), P83916; further: nearly all actives have a fitted effect of over 70% in size
Target sequence (P83916 whole entry, looked up): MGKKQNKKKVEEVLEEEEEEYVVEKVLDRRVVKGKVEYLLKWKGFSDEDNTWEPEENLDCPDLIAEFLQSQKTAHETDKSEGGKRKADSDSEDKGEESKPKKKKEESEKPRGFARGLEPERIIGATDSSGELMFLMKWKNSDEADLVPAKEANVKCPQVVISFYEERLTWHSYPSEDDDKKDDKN
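AlphaScreen: HP1-beta (50 nM) preformed 30 min with biotin-H3(1-18)K9me3 peptide (50 nM) in PBS pH 7.4, 0.01% Tween-20. Compound added for 30 min at RT, then streptavidin donor/nickel chelate acceptor beads (10 ug/mL) for 30 min.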
Sfp inh: qHTS Assay for Inhibitors of Bacillus subtilis Sfp phosphopantetheinyl transferase (PPTase). 4'-phosphopantetheinyl transferase ffp (Bacillus subtilis), Q9F4F7. Biochemical Sfp PPTase activity, qHTS. AID 1490, 2009. hit rate 3.5% among 310,000. Potency, µM, without a hit: largest response in the series, negative = inhibition, hits mostly inhibitors;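 further: the enzyme is Sfp with the accession as filed and its product quenches rhodamine fluorescence; 0% = enzyme reaction without inhibitor and -100% = no enzyme wells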
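Fluorescence-quenching assay with 15 nM Sfp, 5 uM rhodamine-CoA and 12.5 uM BHQ-2-labelled ybbR peptide in pH 7.6 Hepes/MgCl2 buffer. Enzyme was pre-incubated with compound for 15 min at room temperature. Rate was taken from the 30-min fluorescence change (525/598 nm).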
JMJD2A Tudor inh: qHTS Assay for Inhibitors of JMJD2A-Tudor Domain; Lysine-specific demethylase 4A (Homo sapiens), O75164; AlphaScreen JMJD2A-Tudor / H3K4me3 peptide binding; Potency, µM (highest dose often 114 µM), for inactives: at the highest dose activity change, negative = inhibition, most hits filed as inhibitors; hit rate 4.4% among 390,000; AID 504339, 2011; further: on the % scale 0 is the no-effect control and ±100 the full control effect; nearly all actives have a fitted effect of over 50% in size
BAZ2B block: qHTS Assay for Inhibitors of BAZ2B; AID 504333, 2011; Bromodomain adjacent to zinc finger domain protein 2B (Homo sapiens), Q9UIF8; hit rate 4.4% among 360,000; Potency, µM (top dose mostly 114 µM), for the others: top-dose activity change, negative = inhibition, most hits filed as inhibitors; AlphaScreen BAZ2B-H3K14Ac peptide displacement; further: on the % scale 0 is the no-effect control and ±100 the full control effect; nearly all actives have a fitted effect of over 60% in size
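AlphaScreen displacement: compounds (up to 110uM) incubated 30 min at room temperature with a preformed 50 nM BAZ2B/50 nM biotinylated H3K14Ac peptide complex in PBS pH 7.4 with Tween-20. Donor and acceptor beads at 10 ug/mL final added, 20 min light-protected before reading.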
G9a inh: qHTS Assay for Inhibitors of Histone Lysine Methyltransferase G9a | G9a H3K9 monomethylation, AlphaScreen, 2 h | Histone-lysine N-methyltransferase EHMT2 (Homo sapiens), Q96KQ7 | Potency, µM (titrated, usually from 102 µM), for inactives: top-dose activity, negative = inhibition, hits mostly inhibitors | hit rate 8.8% among 350,000; further: on the % scale 0 is the no-effect control and ±100 the full control effect; nearly all actives have a fitted effect of over 75% in size
Target sequence (Q96KQ7 913-1193 limits assumed): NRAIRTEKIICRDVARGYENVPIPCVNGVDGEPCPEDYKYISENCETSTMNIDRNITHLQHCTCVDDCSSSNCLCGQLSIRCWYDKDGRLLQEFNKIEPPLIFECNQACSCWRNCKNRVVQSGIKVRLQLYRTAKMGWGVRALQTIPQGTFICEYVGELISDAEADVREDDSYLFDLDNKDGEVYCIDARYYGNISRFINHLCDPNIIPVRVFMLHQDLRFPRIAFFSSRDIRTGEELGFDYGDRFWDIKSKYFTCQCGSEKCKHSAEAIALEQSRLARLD
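Methyltransferase reactions run at room temperature for 2 h (20 nM enzyme, 500 nM biotin-H3K9 peptide, 20 uM SAM) after a 15 min compound preincubation; product detected by AlphaScreen beads and anti-H3K9me1 antibody.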
Numbers without * were called inactive; ? = inconclusive; . = no result given; [ ] = remark or other dose. The call rests on the fitted dose curve; in most records, active means well fitted curve in the direction sought with a large enough effect; inconclusive means small, poorly fitted or top-dose-only effect, or another doubt; inactive means no such curve, though single readings can be large; an effect the other way counts as inactive or inconclusive. Potency means the concentration at half of the fitted maximal effect.

SMILES | HP1b chromo inh | Sfp inh | JMJD2A Tudor inh | BAZ2B block | G9a inh
O=S(=O)(c1ccc(Br)cc1)c1nnn2c1nc(NCCc1ccccc1)c1sccc12 | 32% | . | -4% | -19% | -3%[59 µM]
Cc1ccc(-n2c(-c3c(-c4ccccc4)noc3C)n[nH]c2=S)cc1 | 12% | -6% | -23% | -23% | 0.56µM*
COc1ccc2c(C)cc(SCC(=O)NC3CCCCC3)nc2c1 | 21% | . | -10% | . | .
CCc1noc(C)c1C(=O)Nc1nc(-c2ccccc2)c(C(C)=O)s1 | 31% | . | -19% | -5% | 22%[12.7 µM]
COc1ccc(-c2ncccc2OC(=O)C23CC4CC(CC(C4)C2)C3)cc1 | 65% | -7% | 2% | ? | 25µM*
CC(C)(C)OC(=O)N1CCCC(C(=O)Nc2cccc(C(=O)NC3CC3)c2)C1 (configuration not stated) | 44% | . | 10% | . | .
CS(=O)(=O)N1CCC[C@@]2(CCN(c3ccccn3)C2)C1 | . | 28% | . | . | -6%[12.7 µM]
O=C(CN1C(=O)C2CCCCN2c2ccc(C(=O)N3CCCC3)cc21)NCc1cccc(Cl)c1 (configuration not stated) | 15%[57 µM] | . | -14% | -14% | 8%[59 µM]
Brc1ccc(-c2csc(NC3=NCCCCC3)n2)cc1 | 26%[57 µM] | 1% | -5% | 0% | 16%[59 µM]
CC(=O)c1cccc(NC(=O)N2CCC(NC(=O)C34CC5CC(CC(C5)C3)C4)CC2)c1 | 12% | -2% | 10% | -8% | -29%
CCOCC(=O)Nc1cccc(-c2nc3cccnc3s2)c1C | 44% | 8% | -8% | 5% | 4%
COc1cccc(/C=N/n2c(-c3cc(C)[nH]n3)n[nH]c2=S)c1OC | 4% | -29% | 1.8µM* | -36% | .
CCOc1ccccc1N1CCN(Cc2cc3c(cc2[N+](=O)[O-])OCO3)CC1 | -14% | -19% | ? | ? | 71µM*
COc1ccc(-c2nc3ccccc3s2)cc1NC(=O)COc1cccc(C)c1 | 27% | . | -7% | -11% | 10%[59 µM]
O=C(O)C(c1ccccc1)C(c1ccccc1)c1ccccc1 (configuration not stated) | 51% | 13% | -5% | 50µM* | -48%
Cc1ccc(NC(=S)/C(=C(\[O-])c2ccc(F)cc2)[n+]2ccccc2)cc1 | ? | 45µM* | ? | ? | 13µM*
CN1CCc2c(sc(/N=C/c3cc(C(C)(C)C)ccc3O)c2C#N)C1 | -14% | 71µM* | ? | ? | ?
N#Cc1ccc(C(=O)NN2C(=O)NC3(CCCCC3)C2=O)cc1 | 11% | . | -10% | -5% | 56µM*
CO[C@H]1C=CO[C@@]2(C)Oc3c(C)c(O)c4c(O)c(c5c(c4c3C2=O)NC2(CCN(CC(C)C)CC2)N=5)=NC(=O)C(C)=CC=C[C@H](C)[C@H](O)[C@@H](C)[C@@H](O)[C@@H](C)[C@H](OC(C)=O)[C@@H]1C | . | 9% | . | 40µM* | ?
COc1ccc(NC(=S)NNc2ccc(C(=O)O)cc2)cc1 | ? | -34% | -33% | 10% | 79µM*
NS(=O)(=O)c1ccc(CCNCC(=O)N2CCC(Cc3ccccc3)CC2)cc1 | -12% | ? | -35%[11.4 µM] | 56µM* | .
O=C(NNC(=O)c1cc(O)c(O)c(O)c1)NC1CCCCC1 | -30% | 10µM* | 10µM* | 56µM* | 1.6µM*
COc1ccccc1N1CCN(C(=O)c2ccccc2SCC(=O)NCc2ccco2)CC1 | 19% | . | -22% | -4% | 50µM*
C=C1CCN(c2ccc(C(=O)NCCC)cc2[N+](=O)[O-])CC1 | 13% | . | -35% | . | .
COc1ccc2c(c1)c1c(c(=O)n(-c3cccc(Cl)c3)c(=O)n1CC(=O)NCC1CCCO1)n2C (configuration not stated) | 40% | . | -7% | -8% | -3%[59 µM]
SMILES | HP1b chromo inh | Sfp inh | JMJD2A Tudor inh | BAZ2B block | G9a inh
O=C(Nc1cc([N+](=O)[O-])ccc1F)C1CCN(S(=O)(=O)c2cccs2)CC1 | 17% | . | -3% | . | .
O=C(Oc1ccccc1)N1CCC2(CC1)CN(c1ccccc1)C2 | . | -8% | . | . | -13%[12.7 µM]
CC1CN(Cc2csc(-c3ccc(Cl)cc3)n2)CC(C)O1 (configuration not stated) | ? | -31% | 10µM* | 50µM* | 40µM*
O=c1[nH]c(Cc2cccs2)nc2scc(-c3ccc(Cl)cc3)c12 | 9% | 9% | -5% | -1% | .
CCC1CCCCN1C(=S)NC(=O)c1cccs1 (configuration not stated) | 12% | 4% | -26% | -25% | ?
COc1ccc(C)cc1-n1c(SCC(=O)NCc2ccco2)nc2c([nH]c3ccccc32)c1=O | -2%[57 µM] | . | -27% | -35% | 0%[59 µM]
CC1CCN(C(c2ccc(N(C)C)cc2)c2nnnn2Cc2ccc(F)cc2)CC1 (configuration not stated) | ? | -2% | ? | 13µM* | -5%[0.501 µM]
Cc1ccsc1CN(C)CC(=O)Nc1ccc([N+](=O)[O-])cc1Cl | ? | -1% | -29% | -33% | 40µM*
CCNc1ncc2nc(-c3ccccc3)c(=O)n(Cc3cccc(OC)c3)c2n1 | . | -3% | . | . | 5%[0.501 µM]
COc1ccc(-c2nc(-c3ccccc3)oc2Nc2ccccc2C)cc1 | . | -18% | . | . | .
CCc1c(C)sc(NC(=O)c2cnn3cccnc23)c1C#N | -19% | 1% | 0% | -4% | ?
COc1cccc(C(=O)NC(=NCCc2c[nH]c3ccc(OC)cc23)Nc2nc(C)cc(C)n2)c1 | 3% | . | ? | ? | -43%[59 µM]
COc1ccc(C2CC(=O)N(CCCN(C)CCc3ccc(OC)c(OC)c3)C2)cc1 (configuration not stated) | ? | ? | 100µM* | 89µM* | ?
Cc1ccc(NC(=O)CCCN2C(=O)COc3ccc(C)cc32)c(C)c1 | 28% | . | -12% | -32% | 1%[59 µM]
COc1ccc(-c2cc(OC(=O)c3cccc(C)c3)c3c(C)oc(C)c3c(=O)c2)cc1 | 26% | . | ? | ? | 7.9µM*
N#Cc1ccc(CN2CCN(C(=O)c3cn(Cc4ccccc4)nc3-c3cccnc3)CC2)cc1 | 27% | . | -15% | 1% | ?
CCC1C/C(=C/c2ccco2)C(=O)/C(=C/c2ccco2)C1 (configuration not stated) | . | 32µM* | . | 28µM* | 32µM*
CCC(C)C(=O)N1c2ccccc2C(=C2SC(C(=O)OC)=C(C(=O)OC)S2)C(=S)C1(C)C (configuration not stated) | ? | 50µM* | 8.9µM* | 8.9µM* | ?
Cc1ccc(-n2c(C)n[nH]c2=S)cc1C | 16% | 0% | 8.9µM* | 1% | 5µM*
CCCC(c1nnnn1CCOC)N1CCN(C(=O)c2ccco2)CC1 (configuration not stated) | 11% | -1% | ? | ? | 45µM*
